# From the supplement of paper PMC6555819
# Tested on: PXR homodimer (NR concentration 270 nM)
# Test: PBM binding z-score (relative to random genomic background probes); higher = stronger binding; sequences stand for … in GC…GCGATTGACAGCGTAGAATGAAGG
# Method in brief: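 Regression normalization was applied to scanned fluorescence from custom Agilent 4×180K protein-binding microarrays. Before scanning, arrays were incubated 1 h with ligand-free nuclear receptor dimers, and binding was detected with antibodies against each partner (one per run). Binding z-scores use the random background probes as reference.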
row,Sequence,PBM binding z-score
1,TCTCGGAGGACACGATGGTCAGAGCTTTCCAGAG,-0.66
2,GCTTACGGATCAAAGGTTATAGCATGAATAGAAT,-0.00589
3,CTACCAAGGTGAACAAGGTCGTCGATTACTATTC,0.761
4,AATACAGGGTCATCGTAGGCCAGTGTACGCACAG,0.408
5,CCTGCTAGGTCATGGTCAGATAATCTACAGTATG,-0.264
6,CGAACTAGGTCAAAGGTCAAAGTCGAGCCAACCA,2.03
7,AATACAGGGTCATTGTAGGCCAGAGTACGCACAG,0.912
8,AGAATGAGGTTATACGTAGATCAGGGATGAAAGT,0.675
9,ATCGAAAGGTCGAGGTGAGTTTAGAGAAAGGGAA,1.12
10,TGAATGAGGTGATAAGATCAGGGAACGTTGCAAA,-0.0145
11,ATCGAAAGGTCGAAGGTTAGTATACCCACCCGAA,0.404
12,TCATATAGGTAAAGGGTGAAAGTCGGTGTGGTAA,0.961
13,CCTTACGGGTCAAGGTTATAGCGCGGGTGGTACG,-0.0779
14,CATCCAAGGTCAGAGAGGTCAGTGAATGCCGAGT,12
15,CCTTACGGGGCACTGACAGGTTATAGCATTTGGA,-0.274
16,TGAATGAGGTTAAAAATCAGGGAACGTGGCGTCG,-0.0817
17,TTACCAAGGTGAAAGGTTGTTGATGCACGCCTTG,-0.373
18,CCTAGCAGGCCCGGGTCACTCAAGCATTTCGCTT,-0.484
19,AGTCAAAGTTCACCAGGTAACGTAAGATTCAGCT,2.63
20,TCTTGTAGATCAAGCCGGTTAAGAAAGCCTGAGT,0.0295

row,Sequence,PBM binding z-score
1,TCGAGTAGGTTAGGGGCCTTCAGAATGGCGTCGA,-0.829
2,GCTGGGAGGACAAGGTCAGAGCTTTGTCCGTAGA,-0.0131
3,CCTTAAGGGTCAAGGTTATAGCACGGGTGGTACG,0.453
4,GCGAGCAGGCCATTTGGGTCACTCAATGACGGGC,0.189
5,CGAACTAGGTCATCTAGGACAGTGAATACATTGA,0.602
6,CCAGACAGGTGAAAGGTACCTCAGTCTGGTACGC,-0.251
7,GCAGACAGGTAAAACGCAGGTAACTCAGGGTGGC,-0.484
8,CCTCGCAGGCCAATCTGGGTCACTCAAGGCTTGA,-0.402
9,GGAACGAGGGCATTCTAGTTGATAGCATGGCGAT,0.396
10,CCTACTAGGCCATTCAGAGGTCATTGATCATATG,3.44
11,AGAACGACGGCACGCTGAGTTGATAGCAGAGTAG,0.0818
12,TCTGCTAGGTTAGTTGGTCAGCTAACGAGCTGCC,-1.1
13,ATCTCTAGGTAACAAGTTCAGTGTAAGAGAGGAC,2.33
14,ATCGAAAGGTCGTGAGGTGAGTAGACAGAAAGGC,0.328
15,CCTACTGGGCCACGAAAGCTCATTGATTCAGTGA,-0.798
16,AGAACGAGGGCAATGAGTTGATGGCACGGGTGGC,3.75
17,CCTACTGGGCCAAGGTTATTGATCAGTCAAAGCA,-0.133
18,CCTTACGGGTCAAGGTTTTAGCACGGGTGGTACG,-0.244
19,TCTTGTAGACCAATAGAGGTTAAGAAAGTGCGCT,0.469
20,ACAGACAGGTGAGTGAAGGTAACTTAGCTGGACG,-0.19
